From PubChem
MK inhibit: inhibitors of Streptococcus pneumoniae mevalonate kinase; 65,000 tested, 0.48% active; AID 555; inhibition, % at 10 µM; purified MK, PK/LDH-coupled NADH absorbance 340 nm;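 active = ranked among the strongest by inhibition in the single 10 µM screen, a fixed top-ranked set picked for dose follow-up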
Abs 340nm: absorbance at 340 nm; compound absorbance at 340 nm, fold over control; fold change at 10 µM; 65,000 tested, under 10 active; AID 708;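 active = at 10 µM dose, initial 340 nm absorbance at least 2 fold that of control wells; inactive = change under 2 fold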;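 note: initial absorbance extrapolated from kinetic A340 decline of NADH oxidation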
NADH coupling: inhibition of NAD/NADH coupling enzymes, library profiling; AID 774; IC50, µM (doses to about 10 µM), for inactives: at the highest dose inhibition; 65,000 tested, 0.02% active; coupled PK/LDH NADH assays, four targets;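 active = single-dose screening hits from any of four coupled enzyme assays that gave an IC50 when retested across doses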;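 note: the DPM-DC format reads NADH fluorescence rather than 340 nm absorbance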
Fluor 339 460: intrinsic fluorescence of library compounds, ex339/em460 – biochemical, MLSMR library, data from DPM-DC assay, artefact control, profiling panel; fluorescence fold increase at 10 µM; compound autofluorescence, ex339/em460 nm, NADH buffer; active compounds read high; 1 = no-compound wells, NADH background; 65,000 tested, 5.5% active;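 active = at 10 µM, mean starting fluorescence two-fold or more over control wells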;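 note: signal is the first read of a kinetic run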
Spn DPM-DC inh: blocks S. pneumoniae diphosphomevalonate decarboxylase | purified DPM-DC, PK/LDH coupled NADH fluorescence | calls only at 10 µM | 65,000 tested, 0.49% active;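 active = the 320 compounds with the highest percent inhibition in the single-dose primary screen, excluding strongly autofluorescent ones, cut at about 32% in these data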;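 note: kinetic rate of NADH fluorescence loss reporting ADP formed by the decarboxylase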
Spn PMK inh: blocks S. pneumoniae phosphomevalonate kinase; purified PMK, PK/LDH-coupled NADH absorbance 340 nm; inhibition, % at 10 µM; 65,000 tested, 0.49% active; AID 539;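 active = top-ranked compounds by inhibition in the single 10 µM screen, taking a fixed number of the strongest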;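 note: 0% = full reaction with DMSO carrier and 100% = background rate without enzyme reaction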
* = called active by the depositor; i = inactive; / = not tested or not shown; + = active, no number. An excerpt weighted towards active compounds, which were near 6.3% of everything screened.

SMILES	MK inhibit	Abs 340nm	NADH coupling	Fluor 339 460	Spn DPM-DC inh	Spn PMK inh
Cc1cc(=O)oc2cc(OC(C)C(=O)O)c(Cl)cc12 (configuration not stated)	0	1.1	25%	3.2*	+	19
COC(=O)c1ccc(OCCN2C3=NCCN3c3ccccc32)cc1	8	1	5%	1.1	i	7
CCN(C(=O)c1coc(=O)c(Br)c1)c1ccc2c(c1)OCO2	0	1.1	7%	3.4*	/	13
CC1Cc2cc(/C(O)=C3/C(=O)C(=O)N(CC4CCCO4)C3c3ccco3)ccc2O1 (configuration not stated)	12	1.1	9%	1.1	i	6
COc1nc(Nc2ccc(-c3nc4ccccc4o3)cc2)nc(N2CCOCC2)n1	8	1.1	4%	3.7*	/	0
CCOC(=O)c1c(-c2ccccc2)[nH]c2ccc(O)cc12	9	1.1	5%	3.7*	/	1
CCOC(=O)c1c(NC(=O)OC)sc2c1CCC2	2	0.99	1%	1.1	i	2
CCOC(=O)c1[nH]c2cc3c(cc2c1NC(=O)CN1CCC2(CC1)OCCO2)OCO3	2	1.1	1%	2.3*	/	0
CCCOc1ccc(C2c3c(oc4cc(C)c(C)cc4c3=O)C(=O)N2CCCN(C)C)cc1OCC (configuration not stated)	5	1.1	3%	1.1	i	3
COCCCn1c(=NC(=O)c2ccc3c(c2)OCO3)c(C#N)cc2c(=O)n3cccc(C)c3nc21	4	1.1	4%	1.3	i	8
Cc1ccc2c(c1)cc(CN(Cc1ccccc1)C(=O)N(C)C)c1nnnn12	7	0.99	7%	1	i	14
CCOC(=O)c1sc(Nc2nc3c(OC)cccc3s2)nc1C	0	1	9%	2.2*	+	10
Cc1cc2oc(=O)cc(Cn3ccnc3)c2cc1C	7	1	5%	1.6	i	9
O=C1OCc2cc(NC(=O)C3COc4ccccc4O3)ccc21 (configuration not stated)	23	1	10%	1.1	i	6
COc1ccc(S(=O)(=O)N2CCN(c3nc4ccccc4nc3-n3nc(C)cc3C)CC2)cc1	12	1	7%	1.2	i	8
COc1ccccc1N(CN1CCCC1=O)C(=O)COc1ccccc1	0	1	1%	1.2	i	2
Cc1nc2ccc3nc(NC(=O)c4ccc5c(c4)OCCO5)sc3c2s1	3	1	7%	3.5*	i	18
CC(C)c1nc2oc3c(NCc4ccccn4)ncnc3c2c2c1COC(C)(C)C2	12	1	20%	3*	+	14
Cn1c(=O)c2c(ncn2CC(=O)OCc2ccccc2)n(C)c1=O	3	1	3%	1.1	i	5
CCCCNC(=O)c1cc2c(=O)n3cccc(C)c3nc2n1C	11	1.1	15%	2.1*	/	18
COc1ccc(-c2nn3c(-c4ccccn4)nnc3s2)cc1OC	7	1.1	15%	1.4	+	5
CCCSc1nnc2nc3c(nn12)c1ccccc1n3C	3	1	2%	1.1	i	8
O=C1CC(c2cccnc2)c2cc3c(cc2N1)OCO3 (configuration not stated)	12	1	5%	1.1	+	10
Cn1c(=O)c2c(nc(OCC3COC(C)(C)O3)n2Cc2ccccc2F)n(C)c1=O (configuration not stated)	6	0.98	5%	1.1	i	10
CCN1CCN(C(c2ccc(F)cc2)c2nnnn2Cc2cccs2)CC1 (configuration not stated)	0	1	3%	1	i	27*
SMILES	MK inhibit	Abs 340nm	NADH coupling	Fluor 339 460	Spn DPM-DC inh	Spn PMK inh
COc1ccc(-c2ccc(-c3noc(-c4ccccc4F)n3)c(OC)n2)cc1	7	1.1	7%	3.7*	/	7
Cc1sc2nc(CN(Cc3cccs3)C(=O)NC3CCCCC3)[nH]c(=O)c2c1C	2	1	2%	1	i	4
COCCN(CCOC)C(=O)c1cc2c(=O)n3ccccc3nc2s1	3	1.1	12%	4.9*	/	20
Cc1c(-c2cccs2)[n+](=O)c2c(n1[O-])CCCC2	10	1	6%	1.1	i	4
Cc1nnc(NC(=O)C(C)Oc2ccc3c(C)cc(=O)oc3c2)s1 (configuration not stated)	1	1.1	6%	1.5	i	10
COc1ccc2[nH]c(=O)c(CN(CCc3ccccc3)Cc3nnnn3CC3CCCO3)cc2c1 (configuration not stated)	2	1.1	10%	2.5*	i	12
CC(=O)c1sc(NC(=O)c2ccc(Cn3cc(Br)cn3)o2)nc1C	4	1.1	3%	1.1	i	6
CCCc1cc(=O)oc2cc(C)cc(OCc3nn[nH]n3)c12	7	1.1	10%	3.8*	/	13
CC(=O)C1=C(O)C(=O)N(Cc2ccco2)C1c1ccc2c(c1)OCO2 (configuration not stated)	5	1	4%	1	i	11
COc1ccc2[nH]c(=O)c(CN(CCCN3CCOCC3)C(=O)NCc3ccccc3)cc2c1	7	1.1	13%	3.3*	i	14
C=CCn1c(SCC(=O)OC)nc2sc3c(c2c1=O)CCN(C)C3	2	1.1	7%	1.6	i	5
COc1ccc(C(=O)N2CCN(Cc3cc(OC)c(O)c(OC)c3)CC2)cc1OC	9	1	4%	1.1	i	4
COc1ccccc1-c1nnc2sc(-c3ccc(N(C)C)cc3)nn12	3	1	10%	2.3*	+	3
CCNC(=O)[C@@H]1CCCN1C(=O)[C@H](CCCN=C(N)N)NC(=O)[C@H](CC(C)C)NC(=O)[C@@H](CC(C)C)NC(=O)[C@H](Cc1ccc(O)cc1)NC(=O)[C@H](CO)NC(=O)[C@H](Cc1c[nH]c2ccccc12)NC(=O)[C@H](Cc1cnc[nH]1)NC(=O)[C@@H]1CCC(=O)N1	1	1	0%	1.1	i	0
CN(CCc1ccccn1)Cc1ccc(Cl)cc1	59*	1	20%	1.1	i	0
CCCOc1cccc(NC(=O)c2cc(C)oc2C)c1	14	1.1	5%	1.1	i	2
COc1ccc2cc3cc(C(=O)Nc4ccc5c(c4)OCCO5)oc3nc2c1	0	1.1	7%	2.1*	i	8
Cn1c(=O)c2c(nc(N3CCOCC3)n2C)n(C)c1=O	0	1	9%	1.1	i	26*
CN(Cc1c(F)cccc1Cl)c1ccc(S(=O)(=O)N2CCOCC2)cn1	0	1	8%	2.6*	i	10
Cc1nc2cc(C(=O)O)ccc2s1	4	0.99	6%	1.1	i	14
